Experimental findings from PubChem BioAssay (NCATS) are described below.

Results filed as inconclusive are left out. Where a call stands in place of a potency, no number is given. Active and inactive are the calls of the source. Calls come from the whole dose curve; as a rule, active = well fitted curve in the direction sought with a large enough effect; inconclusive = small, poorly fitted or top-dose-only effect, or another doubt; inactive = no such curve, though single readings can be large; an effect the other way counts as inactive or inconclusive. Square brackets hold non-standard residues; d marks the D form. Peptide text beside a SMILES is read from it. ξ: configuration not given here. ξL = CC(C)CC(N)C(=O)O

A short description of the first assay: HPAF-II 24hr Apoptosis Induction qHTS against the NCATS CANVASS Library (AID 1347356). The following applies: HPAF-II caspase-3/7 Caspase-Glo luminescence; series mostly up to 46.1 µM. In short, it runs like this:
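Cells seeded at 500 per well, then compounds pin-transferred in an 11-point concentration series. After 24 hours at 37 degrees C, Caspase-Glo 3/7 was added and luminescence measured following 15 min at room temperature.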
(Quantitative high-throughput screening tests each substance at several concentrations.)
For the compound `COc1ccc([C@@H]2c3cc4c(cc3C(=O)[C@H](C)C2C)OCO4)cc1OC` (some centres not stated), the result was inactive.

As to `C/C(=C\[C@H](C)C(=O)C[C@H](O)CC1CC(=O)NC(=O)C1)[C@@H]1OC(=O)CCCC/C=C/[C@@H](O)C[C@@H]1C`, the call was inactive.

With `CC1=C[C@H]2[C@H]3C(=O)C(c4ccc(O)cc4)=C[C@@]3(c3ccc(O)cc3)[C@@H]1C(=O)[C@]2(C)O`, the compound was called inactive.

On to `C=C1C(=O)O[C@H]2[C@H]1CCC(C)=C1CC[C@@](C)(O)[C@@H]12`, for which the compound was classed as inactive.

In the case of `C/C(=C\[C@H](C)C(=O)/C=C/CC1CC(=O)NC(=O)C1)[C@@H]1OC(=O)CCCC/C=C/[C@H](O)[C@@H](O)[C@@H]1C`, the call was inactive.

For the compound `C[C@H](c1cnc(N)[nH]1)c1ccc(O)c2[nH]cc(-c3cnc(-c4c[nH]c5ccccc45)c(=O)[nH]3)c12`, the call was inactive.

Consider `COc1ccc([C@@H]2c3cc4c(cc3C[C@H](C)C2C)OCO4)cc1OC` (some centres not stated), for which the result was inactive.

On to `CC[C@@H]1[C@H](C)[C@H](c2cc(OC)c(OC)cc2OC)[C@@H](C)[C@H](c2cc(OC)c(OC)cc2OC)[C@]12C=C(OC)C(=O)C=C2OC`, for which the compound was called inactive.

`C[C@H]1CCC2(OC1)O[C@H]1C[C@H]3[C@@H]4CC(=O)[C@]5(O)C[C@H](O)CC[C@@]5(C)[C@H]4CC[C@@]3(C)[C@H]1[C@H]2C` (some centres not stated): the call was inactive.

In the case of `C/C1=C/[C@@H](C)[C@H](O)C/C=C/CC/C=C/C(=O)O[C@@H]1[C@H](C)C(=O)CCCC1CC(=O)NC(=O)C1`, the compound was called inactive.

Take `C=C1C[C@H]2O[C@@H]3[C@@H]4[C@H](CC[C@@](C)(O)[C@@H]42)[C@H](C)COC3(C)[C@@H](OC(=O)CCCCCCC)CC1=O` (some centres not stated): the outcome was inactive.

A short description of a further assay: HEK293 18hr Apoptosis Induction qHTS against the NCATS CANVASS Library (AID 1347357). The following applies: HEK293 caspase-3/7 Caspase-Glo luminescence; series mostly up to 46.1 µM. In short, it runs like this:
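HEK293 cells (500/well, DMEM + 10% FBS) treated with an 11-point series for 18 h at 37 degrees C. Caspase-3/7 activity read by Caspase-Glo luminescence after 15 min at room temperature.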
For the compound `O[C@H]1C=C2[C@H]3CN(Cc4cc5c(cc43)OCO5)[C@H]2C[C@@H]1O`, the Potency entry is “inactive”.

In the case of `CC[C@@H](c1cc(OC)c(OC)cc1OC)[C@H](C)[C@@H](/C(C)=C/c1cc(OC)c(OC)cc1OC)c1cc(OC)c(OC)cc1OC`, the Potency result is “inactive”.

For `CC[C@@H](C)[C@H]1NC(=O)C(CC(C)C)NC(=O)[C@@H](CC(C)C)NC(=O)[C@H](Cc2c[nH]c3ccccc23)NC(=O)CNC(=O)[C@@H](CC(N)=O)NC1=O` (stereo partly drawn) (cyclo(GW[dL][ξL][dI][dN])), the Potency result was “inactive”.

For `CN1CCc2cc3c(c4c2C1(C)C(=O)c1cc(O)ccc1-4)OCO3` (configuration not stated), the Potency entry is “inactive”.

`COc1cc2c(cc1OC)[C@@H](c1ccc3c(c1)OCO3)C(C)[C@@H](C)C2=O` (some centres not stated): the Potency result was “inactive”.

As for `CC(C)[C@@H]1CC(=O)c2coc3c2[C@H]1C[C@@H](C)C3=O`, the Potency result was “inactive”.

On to `COc1cc2oc3ccccc3c(=O)c2cc1OC`, for which the Potency result was “inactive”.

In the case of `COC(=O)[C@@]1(C)CCC[C@]2(C)c3cc(OC)ccc3CC[C@@H]12`, the Potency entry was “inactive”.

For `COc1cc2ccc(=O)oc2c(O)c1O[C@@H]1O[C@H](CO)[C@@H](O)[C@H](O)[C@H]1O`, the Potency entry is “inactive”.

With `CC[C@H]1[C@@H](C)[C@@H](c2cc(OC)c(OC)cc2OC)[C@H](C)[C@@H](c2cc(OC)c(OC)cc2OC)[C@@]12C=C(OC)C(=O)C=C2OC`, the Potency entry is “inactive”.

Take `O=C1CCC(=O)N(O)CCCCCNC(=O)CCC(=O)N(O)CCCCCNC(=O)CCC(=O)N(O)CCCCCN1`: the Potency result is “inactive”.

As for `C=C1C[C@H]2O[C@@H]3[C@@H]4[C@H](CC[C@@](C)(O)[C@@H]42)[C@H](C)COC3(C)[C@@H](OC(=O)CCCCCCC)C[C@H]1O` (some centres not stated), the Potency entry was “inactive”.

Regarding `CC1=C(C)C(=O)OC(C(C)C2(O)CCC3C4C5OC5C5(O)CC=CC(=O)C5(C)C4CCC32C)C1` (configuration not stated), the Potency entry is “inactive”.

Turning to `C[C@H](CCC(O)C(C)(O)CO)[C@@]1(O)CC[C@@]2(C)C3=C(CC[C@@]21C)[C@@]1(C)CCC(OC(=O)CCC(=O)O)C(C)(C)[C@@H]1CC3` (some centres not stated), the Potency entry was “inactive”.

For `COc1cc(C2C3=C(Cc4cc5c(cc42)OCO5)C(=O)OC3)cc(OC)c1OC` (configuration not stated), the Potency result was “inactive”.

As to `C=C[C@@](C)(O)CC[C@@H]1[C@@]2(C)CCCC(C)(C)[C@@H]2CC[C@@]1(C)O`, the Potency result was “inactive”.

Regarding `COc1ccc([C@@H]2c3cc4c(cc3C(=O)[C@H](C)C2C)OCO4)cc1OC` (some centres not stated), the Potency result was “inactive”.

Regarding `C/C(=C\[C@H](C)C(=O)C[C@H](O)CC1CC(=O)NC(=O)C1)[C@@H]1OC(=O)CCCC/C=C/[C@@H](O)C[C@@H]1C`, the Potency result was “inactive”.

As to `CC1=C[C@H]2[C@H]3C(=O)C(c4ccc(O)cc4)=C[C@@]3(c3ccc(O)cc3)[C@@H]1C(=O)[C@]2(C)O`, the Potency result is “inactive”.

As for `C=C1C(=O)O[C@H]2[C@H]1CCC(C)=C1CC[C@@](C)(O)[C@@H]12`, the Potency result is “inactive”.

Take `C/C(=C\[C@H](C)C(=O)/C=C/CC1CC(=O)NC(=O)C1)[C@@H]1OC(=O)CCCC/C=C/[C@H](O)[C@@H](O)[C@@H]1C`: the Potency entry is “inactive”.

Take `C[C@H](c1cnc(N)[nH]1)c1ccc(O)c2[nH]cc(-c3cnc(-c4c[nH]c5ccccc45)c(=O)[nH]3)c12`: the Potency result is “inactive”.

For the compound `COc1ccc([C@@H]2c3cc4c(cc3C[C@H](C)C2C)OCO4)cc1OC` (some centres not stated), the Potency result was “inactive”.

In the case of `CC[C@@H]1[C@H](C)[C@H](c2cc(OC)c(OC)cc2OC)[C@@H](C)[C@H](c2cc(OC)c(OC)cc2OC)[C@]12C=C(OC)C(=O)C=C2OC`, the Potency entry is “inactive”.

As to `C[C@H]1CCC2(OC1)O[C@H]1C[C@H]3[C@@H]4CC(=O)[C@]5(O)C[C@H](O)CC[C@@]5(C)[C@H]4CC[C@@]3(C)[C@H]1[C@H]2C` (some centres not stated), the Potency result was “inactive”.

For `C/C1=C/[C@@H](C)[C@H](O)C/C=C/CC/C=C/C(=O)O[C@@H]1[C@H](C)C(=O)CCCC1CC(=O)NC(=O)C1`, the Potency result was “inactive”.
